# Experimental data as given in the supplement of paper PMC3414501.
# Counter-ions that a name gives are not always drawn.
# Tests used:
# [1] = test system: S. cerevisiae SK1 pCDA2-eGFP (USY613), sporulating; test: CDA2-GFP sporulation assay sensitivity score (z-score vs DMSO controls); higher = stronger inhibition of sporulation, active = hit call of the paper;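 also: active if sensitivity score above 5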
# [2] = test system: S. cerevisiae NKY1551 his4x/his4B, sporulating; test: HIS4 meiotic recombination assay sensitivity score (z-score vs DMSO controls); higher = stronger inhibition of sporulation/recombination, active = hit call of the paper;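 also: active if sensitivity score above 5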
# [3] = test system: S. cerevisiae AD1-9 (efflux-pump deficient), vegetative growth in YPD; test: growth sensitivity score (doubling time z-score vs DMSO controls); higher = slower growth, strongly negative scores also mark growth inhibition (complete suppression), active = hit call of the paper
# In short: (§1)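 Saccharomyces cerevisiae strains BY4741 and AD1-9 were seeded in rich medium in microtiter plates at an OD600 of 0.065. Compounds were added at a 1:100 dilution of DMSO stock. Optical density was read every 15 min for 24 hours on a Tecan GENios reader. Average doubling time was the time taken to reach a set generation point divided by generation number, and the growth sensitivity score was (compound mean − DMSO-control mean)/DMSO-control SD, using eight DMSO controls per experiment.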
# [4] = test system: S. cerevisiae BY4741 (wild-type), vegetative growth in YPD; test: as above
# In short: as §1
SMILES,CDA2-GFP sporulation assay sensitivity score [1],HIS4 meiotic recombination assay sensitivity score [2],growth sensitivity score [3],growth sensitivity score [4]
"CN1CCC(=C2c3ccccc3C=Cc3ccccc32)CC1 [Cyproheptadine hydrochloride] (stock concentration (mM, diluted 1:100): 10)",14 (active),6.95 (active),9.58 (active),3.38 (active)
"CCCCCCCCCCC[C@@H](C[C@@H]1OC(=O)[C@H]1CCCCCC)OC(=O)[C@H](CC(C)C)NC=O [Orlistat] (stock concentration (mM, diluted 1:100): 10)",-2.33 (inactive),-1.52 (inactive),-0.73 (inactive),0.78 (inactive)
"O=C1N[C@H](C(=O)O)CS1 [Procysteine] (stock concentration (mM, diluted 1:100): 10)",0.97 (inactive),-0.93 (inactive),-2.4,-0.31 (inactive)
"Cc1nccn1CC1CCc2c(c3ccccc3n2C)C1=O (centres undefined) [Ondansetron hcl] (stock concentration (mM, diluted 1:100): 8.9)",-0.41 (inactive),-0.73 (inactive),-1.11 (inactive),-0.22 (inactive)
"CCCCCCNC(=O)n1cc(F)c(=O)[nH]c1=O [Carmofur] (stock concentration (mM, diluted 1:100): 10.3)",0.49 (inactive),-2.78 (inactive),22.8 (active),37.2 (active)
"Cc1cccc(Nc2ccncc2S(=O)(=O)NC(=O)NC(C)C)c1 [Torasemide] (stock concentration (mM, diluted 1:100): 9.9)",-0.45 (inactive),0.74 (inactive),-2.4,-0.66 (inactive)
"COc1cc(-c2ccc(=O)[nH]n2)ccc1OC(F)F [Zardaverine] (stock concentration (mM, diluted 1:100): 11.7)",1.43 (inactive),-0.18 (inactive),2.67 (active),1.71 (inactive)
"COc1cc(C(=O)NS(=O)(=O)c2ccccc2C)ccc1Cc1cn(C)c2ccc(NC(=O)OC3CCCC3)cc12 [Zafirlukast] (stock concentration (mM, diluted 1:100): 10)",0.72 (inactive),1 (inactive),40.9 (active),-1.75 (inactive)
"O=C(O)COCCN1CCN([C@H](c2ccccc2)c2ccc(Cl)cc2)CC1 [Levocetirizine] (stock concentration (mM, diluted 1:100): 10.7)",-2.92 (inactive),-0.24 (inactive),-1.54 (inactive),-0.8 (inactive)
"CSc1nc2cc(Cl)c(Oc3cccc(Cl)c3Cl)cc2[nH]1 [Triclabendazole] (stock concentration (mM, diluted 1:100): 10)",0.58 (inactive),-1.98 (inactive),74.8 (active),168 (active)
"CCCCC(=O)N(Cc1ccc(-c2ccccc2-c2nnn[nH]2)cc1)[C@H](C(=O)O)C(C)C [Valsartan] (stock concentration (mM, diluted 1:100): 10)",0.42 (inactive),-0.5 (inactive),-1.81 (inactive),-1.05 (inactive)
"COc1ccccc1OCC(O)CN1CCN(CC(=O)Nc2c(C)cccc2C)CC1 (centres undefined) [Ranolazine dihydrochloride] (stock concentration (mM, diluted 1:100): 8.6)",-1.05 (inactive),-1.05 (inactive),-1.41 (inactive),-0.31 (inactive)
"C[C@H]1[C@H](OC(=O)CCC(=O)O)O[C@@H]2O[C@@]3(C)CC[C@H]4[C@H](C)CC[C@@H]1[C@@]24OO3 [Artesunate] (stock concentration (mM, diluted 1:100): 10)",0.74 (inactive),0.08 (inactive),23.2 (active),2.81 (active)
"Nc1nc(O)c2ncn(CCC(CO)CO)c2n1 [Penciclovir] (stock concentration (mM, diluted 1:100): 10)",0.81 (inactive),-0.35 (inactive),-0.22 (inactive),-0.88 (inactive)
"NC[C@H]1CC[C@H](C(=O)Oc2ccc(CCC(=O)O)cc2)CC1 [Cetraxate hydrochloride] (stock concentration (mM, diluted 1:100): 9)",-0.06 (inactive),-0.39 (inactive),-0.24 (inactive),1.25 (inactive)
"Cc1nc2n(c(=O)c1CCN1CCC(c3noc4cc(F)ccc34)CC1)CCCC2 [Risperidone] (stock concentration (mM, diluted 1:100): 10)",-0.4 (inactive),1.75 (inactive),-2.71,-0.68 (inactive)
"CCS(=O)(=O)CCn1c([N+](=O)[O-])cnc1C [Tinidazole] (stock concentration (mM, diluted 1:100): 10)",1.26 (inactive),-1.77 (inactive),-0.62 (inactive),-0.09 (inactive)
"O=C1CN2Cc3c(ccc(Cl)c3Cl)N=C2N1 [Anagrelide hydrochloride] (stock concentration (mM, diluted 1:100): 8.8)",3.77 (inactive),-0.8 (inactive),-1.22 (inactive),-2.21
"O=C(O[C@@H]1C[C@@H]2C[C@H]3C[C@H](C1)N2CC3=O)c1c[nH]c2ccccc12 [Dolasetron mesylate] (stock concentration (mM, diluted 1:100): 10.4)",-1 (inactive),-3.34 (inactive),-0.71 (inactive),0.44 (inactive)
"COC(=O)C1=C(C)NC(C)=C(C(=O)OC)C1c1ccccc1[N+](=O)[O-] [Nifedipine] (stock concentration (mM, diluted 1:100): 10.7)",3.14 (inactive),1.3 (inactive),60 (active),4.28 (active)
"Nc1ccn([C@H]2CC[C@@H](CO)O2)c(=O)n1 [Zalcitabine] (stock concentration (mM, diluted 1:100): 10)",1.61 (inactive),-0.41 (inactive),-0.86 (inactive),-1.35 (inactive)
